Experimental findings from PubChem BioAssay (NCATS) are described below.

SMILES strings stand for the structures. Results filed as inconclusive are left out. Active and inactive are the calls of the source. Calls come from the whole dose curve; as a rule, active = well fitted inhibition curve with a large enough effect; inconclusive = small, poorly fitted or top-dose-only effect; inactive = flat fitted curve, though single readings scatter.
% is set by controls: 0 for no effect and ±100 for the full control effect; potency is the fitted concentration of half-maximal effect.

The subject of the assay is CRL-7250. The assay is described as follows: Cytotoxic Profiling of Annotated Libraries Using Quantitative High-Throughput Screening (AID 1296008). Note: nearly all actives have a fitted effect of over 60% in size. The settings on record: Five cell lines viability, CellTiter-Glo ATP luminescence, 48-72 h; max response: active compounds read low. The procedure, abridged: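 Cytotoxicity was measured as CellTiter-Glo ATP luminescence, read after 10 min at room temperature. Compound treatment of the cells lasted 48 or 72 hr at 37 degrees Celsius in a qHTS format.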
(ATP-based viability assays read luminescence as a measure of living cells.)
Regarding `C=C(COC(=O)C(O)C(O)CN)C12OC1C1(C)C(=CC2=O)C(O)C(O)CC1C` (stereo not given), the max response was -7.2% (inactive).

For `COc1cc(-c2nc(N[C@H](CO)Cc3ccccc3)ccc2C(=O)NCCOc2ccccc2)cc(OC)c1OC`, the max response is 4.02% (inactive).

Turning to `Cc1cccc(-c2[nH]ncc2-c2ccc(F)c(-c3cnn(CCO)c3)c2)n1`, the max response is -17.9% (inactive).

Consider `CC1(C)CC[C@]2(C(=O)O)CC[C@]3(C)C(=CCC4[C@@]5(C)C[C@@H](O)[C@H](O)C(CO)(CO)C5CC[C@]43C)C2[C@@H]1O` (stereo not given in full), for which the Potency was 7.96 µM (active).

Take `O=C(NC1CCC1)c1ccc(C#Cc2cccc(F)c2)nc1`: the max response is -2.08% (inactive).

Consider `Nc1nc2c(cnn2CCCc2ccc(O)cc2)c2nc(-c3ccco3)nn12`, for which the compound was called inactive.

As to `CC(=O)O[C@@H]1C[C@]2(C)[C@@]3(CCC4[C@@]5(C)CC[C@H](O[C@@H]6O[C@H](C(=O)O)[C@@H](O)[C@H](OC7OC(CO)C(O)C(O)[C@H]7O[C@@H]7O[C@@H](C)[C@H](O)[C@@H](O)[C@H]7O[C@@H]7OC[C@](O)(CO)[C@H]7O)[C@H]6OC6OC(CO)C(O)C(O)C6O)C(C)(C)C5CC[C@]42C)OC[C@@]12CCC(C)(C)CC23` (stereo not given in full), the max response was -2.03% (inactive).

In the case of `CC(C)(CNC(=O)c1cccc(-c2noc(C(F)(F)F)n2)c1)c1coc(-c2ccccc2)n1`, the max response is 1.16% (inactive).

For the compound `O=C1COc2nccc(-c3ccccc3F)c2CN1Cc1cc(C(F)(F)F)cc(C(F)(F)F)c1`, the result was inactive.

`O=C(NC[C@H](O)CN1CCc2ccccc2C1)c1ccnc(NC2CCC2)c1`: the max response was -5.29% (inactive).

In the case of `O=C(O)c1cccc(-c2ccc(-c3cn(C(=O)N4CCCCC4Cc4ccccc4)nn3)cc2)c1` (stereo not given), the max response is 0.106% (inactive).

Regarding `CC(=O)[C@H]1CC[C@H]2[C@@H]3CC=C4C[C@@H](OS(=O)(=O)O)CC[C@]4(C)[C@H]3CC[C@]12C`, the call was inactive.

Take `O=C(NCC1(N2CCN(c3ccccc3)CC2)CCOCC1)c1cccnc1Sc1ccccc1`: the result was inactive.

Take `C[C@@H]1C[C@H](C)CN(CCC(=O)Nc2ccc(Br)cc2)C1`: the max response was -5.34% (inactive).

For the compound `C[C@@H]1C[C@H]2O[C@@]3(O[C@@H]2C(C)(C)O)C(O)[C@@]2(C)C4CCC5C(C)(C)[C@@H](O[C@H]6OC[C@H](O)[C@@H](O)[C@@H]6O)CC[C@@]56C[C@@]46CC[C@]2(C)C13` (stereo not given in full), the max response was 1.57% (inactive).

Turning to `COc1ccc(N2CCN(C(=O)c3cc4c(s3)-c3ccccc3S(=O)(=O)C4)CC2)cc1`, the max response is 4.26% (inactive).

As to `CCOc1ccc(Cc2nc(-c3c(C)nc4ccccn34)cs2)cc1`, the Potency was 0.0517 µM (active).

Regarding `CCC[C@H](N[C@H]1CCc2cc(F)cc(F)c2C1)C(=O)Nc1cn(C(C)(C)CNCC(C)(C)C)cn1`, the max response was 4.72% (inactive).

As for `CCC(C)C(=O)O[C@H]1[C@@H](OC(=O)c2ccoc2)C[C@](C)(O)[C@]23OC(C)(C)[C@H](C[C@H](OC(=O)c4ccoc4)[C@]12COC(C)=O)[C@H]3OC(C)=O` (stereo not given in full), the max response is -11% (inactive).

As for `COC1CC(=O)C23C(=O)NC(CC(C)C)C2C(C)C(C)=CC3/C=C(\C)CCCC1O` (stereo not given), the max response is -6.23% (inactive).

As to `COc1c2c(nc3occc13)C(CC=C(C)C)(OC)C(O)CC2` (stereo not given), the max response was -11.5% (inactive).

Consider `O=c1[nH]cnc2c([C@@H]3N[C@H](CO)[C@@H](O)[C@H]3O)c[nH]c12`, for which the max response is -8.88% (inactive).

`O=C(COc1ccc(C(=O)c2ccccc2)cc1)NC1CCN(Cc2ccccc2)CC1`: the Potency is 8.2 µM (active).

In the case of `CC1OC(OC2C(O)COC(O[C@@H]3[C@@H](O)[C@@H](O)[C@H](OC4C(OC(=O)[C@]56CCC(C)(C)CC5C5=CCC7[C@@]8(C)C[C@H](O)[C@H](OC9OC(CO)C(O)C(O)C9O)[C@@](C)(CO)C8[C@H](O)C[C@@]7(C)[C@]5(C)CC6)OCC(O)C4O)O[C@H]3C)C2O)C(O)C(O)C1O` (stereo not given in full), the max response is -12.5% (inactive).

For the compound `COc1cc(N(C)CCN(C)C)c(N)cc1Nc1nccc(-c2cn(C)c3ccccc23)n1`, the max response was -5.14% (inactive).

Consider `C[C@@]12C(=O)N(c3ccc(C(=O)Nc4cccc5cccnc45)cc3)C(=O)[C@@H]1[C@@H]1C=C[C@H]2C1`, for which the max response is -9.69% (inactive).

`Cc1ccc(N2CCN(CCC3NC(=O)c4ccccc43)CC2)cc1C` (stereo not given): the max response was 4.52% (inactive).

For the compound `C=C1C(=O)OC[C@@H]1C/C=C(\C)CC1CC(C)C(=O)O1` (stereo not given in full), the max response is -16.8% (inactive).

Regarding `N#Cc1ccc(COC[C@H]2O[C@@H](n3c(NCc4ccc(Cl)c(Cl)c4)nc4c(N)ncnc43)[C@H](O)[C@@H]2O)cc1`, the result was inactive.

Regarding `Nc1nc2c(nc(Br)n2[C@@H]2O[C@@H]3COP(=O)(O)O[C@H]3[C@H]2O)c(=O)[nH]1`, the max response was -4.64% (inactive).

Turning to `COc1ccc(C2Oc3c(OC)cc(CCCO)cc3C2COC2OC(CO)C(O)C(O)C2O)cc1OC` (stereo not given), the call was inactive.

With `COc1cc(CCc2cc(NC(=O)c3ccc(N4CC(C)NC(C)C4)cc3)n[nH]2)cc(OC)c1` (stereo not given), the Potency is 9.2 µM (active).

Take `CC(C)(Cc1ccccc1)NCC(O)c1ccc(O)c(NS(C)(=O)=O)c1` (stereo not given): the max response was 0.0508% (inactive).

As to `CC1=CC2/C=C(\C)CCC(O)C(=O)C(O)CC(=O)C23C(=O)NC(CC(C)C)C3C1C` (stereo not given), the result was inactive.

With `O=C(N[C@H]1CCN(C(=O)c2cc(C(F)(F)F)cc(C(F)(F)F)c2)[C@H](Cc2ccc(Cl)cc2)C1)c1ccnc2ccccc12`, the max response is 0.275% (inactive).

In the case of `C/C(=C/CO)CCC1C(C)CCC2C(C)(C)CCCC12C` (stereo not given), the max response was -3.35% (inactive).

As to `CC[C@@H]1C[C@]1(NC(=O)[C@@H]1C[C@@H]2CN1C(=O)[C@H](C(C)(C)C)NC(=O)OCC(C)(C)CCCCc1cccc3c1CN(C3)C(=O)O2)C(=O)NS(=O)(=O)C1CC1`, the max response was -9.24% (inactive).

For `O=C(CSc1nc2ccccc2c(=O)n1-c1ccccc1)Nc1ccc2c(c1)CCC2`, the max response was 1.59% (inactive).

`CC(C)/C=C1\NC(=O)C(C(C)C)n2c1nc1ccccc1c2=O` (stereo not given): the max response was 2.92% (inactive).

As for `Cc1cc(F)ccc1-c1nc(NCCN=C(N)NC#N)nc2c1ccc(=O)n2-c1c(F)cccc1F`, the max response is 1.44% (inactive).
